Many of the other results were omitted from the sample, so hits are more common in it than they were.
LmPK inhibitor = qHTS Assay for Inhibitors of Leishmania Mexicana Pyruvate Kinase (LmPK); Q27686; purified LmPK, Kinase-Glo ATP luminescence, 1 h; Potency, µM (series often up to 57.5 µM), for inactives: top-dose activity change, negative = inhibition, usual class: inhibitors; actives 0.37% (n = 290,000); AID 1721, 2009; further: potency means the concentration at half of the fitted maximal effect; on the % scale 0 is the no-effect control and ±100 the full control effect
Target sequence (Q27686 whole entry, looked up): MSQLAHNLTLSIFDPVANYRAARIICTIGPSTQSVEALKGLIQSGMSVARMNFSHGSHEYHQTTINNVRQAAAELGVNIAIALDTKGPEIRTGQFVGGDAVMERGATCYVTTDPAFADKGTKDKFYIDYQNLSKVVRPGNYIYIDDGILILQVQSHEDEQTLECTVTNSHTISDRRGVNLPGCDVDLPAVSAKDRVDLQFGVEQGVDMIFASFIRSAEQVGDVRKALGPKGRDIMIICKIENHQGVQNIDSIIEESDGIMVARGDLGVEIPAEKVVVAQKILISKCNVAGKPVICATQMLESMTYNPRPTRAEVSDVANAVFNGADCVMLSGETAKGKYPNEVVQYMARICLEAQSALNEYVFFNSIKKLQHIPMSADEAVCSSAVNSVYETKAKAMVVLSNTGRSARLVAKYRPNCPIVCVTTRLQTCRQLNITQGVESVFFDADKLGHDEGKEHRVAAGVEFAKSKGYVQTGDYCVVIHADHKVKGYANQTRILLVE
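In 50 mM imidazole pH 7.2 with 7 mM MgCl2, LmPK (0.1 nM) turned over PEP (0.5 mM) and ADP (0.1 mM) for 1 h at room temperature. Luciferase read-out of ATP.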
Shiga toxin inh = A qHTS for Small Molecule Inhibitors of Shiga Toxin; Vero cells, Shiga toxin protein synthesis inhibition reporter; AID 2315, 2010; actives 9.2% (n = 290,000); inhibition, % at 38.7 µM; in the data active means inhibition mostly above about 28%, no sharp cut-off; inactive means mostly below about 43%; further: 0% is about no effect
FBPA Giardia inh = qHTS Assay for Inhibitors of Fructose-1,6-bisphosphate Aldolase from Giardia Lamblia | Potency, µM (highest dose often 59.6 µM), for inactives: at the highest dose activity, negative = inhibition, usual class: inhibitors | A8B2U2 | actives 0.71% (n = 290,000) | purified Giardia FBPA | AID 2451, 2010; further: potency means the concentration at half of the fitted maximal effect; on the % scale 0 is the no-effect control and ±100 the full control effect; nearly all actives have a fitted effect of over 55% in size
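40 nM FBPA preincubated 10 min at RT with compound (up to 57.5 uM final), then substrate plus GAPDH/TPI/NAD/arsenate coupling and diaphorase/resazurin added. Fluorescence read after 20 min at RT, 525/598 nm.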
TbPYK inhibitor = qHTS of Trypanosoma Brucei Inhibitors; pyruvate kinase (Trypanosoma brucei), Q57TT1; actives 0.12% (n = 410,000); TbPYK enzyme, Kinase-Glo Plus ATP luminescence, 45 min; Potency, µM (top dose mostly 76.8 µM), for the others: at the highest dose activity, negative = inhibition, usual class: inhibitors; further: potency means the concentration at half of the fitted maximal effect; on the % scale 0 is the no-effect control and ±100 the full control effect; nearly all actives have a fitted effect of over 50% in size
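T. brucei PYK with substrate was exposed to pin-transferred compounds across a concentration series, then started with 130 uM ADP (final). After 45 min at room temperature, Kinase-Glo Plus luminescence was read, normalized and curve-fitted.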
Cycloheximide cs = Cycloheximide Counterscreen for Small Molecule Inhibitors of Shiga Toxin. cell reporter, cycloheximide protein synthesis inhibition counterscreen. max response, %. actives 12% (n = 300,000). AID 2314, 2010; in the data active means max response mostly above about 13%, no sharp cut-off; inactive means mostly below about 14%; further: read at 38.3 µM for the half of the compounds with a filed dose; 0% is about no effect
RE007 growth inh = qHTS Assay for Inhibitors of the HIV-1 protein Vpr. Potency, µM (titrated, usually from 92.2 µM), for inactives: top-dose activity change, negative = less growth, most hits filed as inhibitors. S. pombe RE007 Vpr strain, BacTiter-Glo ATP luminescence, 24 h. AID 651644, 2012. actives 0.21% (n = 360,000); active means well fitted falling curve with a large enough effect; inconclusive means small, poorly fitted or top-dose-only effect; inactive means no such curve, though single readings can be large or run the other way; further: potency means the concentration at half of the fitted maximal effect; on the % scale 0 is the no-effect control and ±100 the full control effect; nearly all actives have a fitted effect of over 50% in size
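Fission yeast strain RE007, carrying one chromosomally integrated HIV-1 vpr copy, was seeded at OD 0.01 in PMG+AL medium with 23 nL pinned compound. After 24 h at 30 °C and 99% humidity, viability was read by BacTiter-Glo luminescence.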
* marks the source's active call; other numbers are inactive results; ? = inconclusive; . = not tested or not shown; [ ] = dose if it differs, or a comment. Unless noted, the call rests on the fitted dose curve; in most records, active means well fitted curve in the direction sought with a large enough effect; inconclusive means small, poorly fitted or top-dose-only effect, or another doubt; inactive means no such curve, though single readings can be large; an effect the other way counts as inactive or inconclusive.

SMILES | LmPK inhibitor | Shiga toxin inh | FBPA Giardia inh | TbPYK inhibitor | Cycloheximide cs | RE007 growth inh
O=C(c1ccccc1)c1c2c(cc3sc4ccccc4[n+]13)-c1cccc3cccc-2c13 | 3% | 38* | -10% | -4% | 27* | 9%
O=C(c1ccc(F)cc1)c1cn(Cc2ccccc2)c2cc3c(cc2c1=O)OCO3 | . | . | . | 3% | . | .
CC(C)c1ccc(N2C(=O)CSC23C(=O)N(Cc2ccccc2F)c2ccccc23)cc1 (configuration not stated) | . | . | . | 0% | . | .
CC1(C(=O)Nc2cnc3ccccc3c2)CCN1Cc1cc2ccccc2o1 (configuration not stated) | . | . | . | 6% | . | -3%[18.4 µM]
Cc1cc(C)c2[nH]c(C(=O)Nc3ccc(F)cc3Br)cc2c1 | 0% | 67* | -2% | ? | 34* | 1%
CN(C)c1ccc(CN(C(=O)C2COc3ccccc3O2)C2CCS(=O)(=O)C2)cc1 (configuration not stated) | 5% | -5 | -11% | 5% | 4 | 9%
CCCn1c(C)nc2c(N3CCOCC3)nc(C)nc21 | . | . | 2% | . | . | .
CC(=O)O[C@H]1C[C@@H]2OC3C=C(C)CCC3(C)[C@@]1(C)[C@@]21CO1 (some centres not stated) | . | . | . | -6% | . | 3.2µM*
OCCC1CN(CCCn2cccn2)CCN1C1CCCCC1 (configuration not stated) | 3% | -15 | 6% | 2% | 1 | -9%
CCc1nc(N2CCN(C(C)=O)CC2)c2c3c(sc2n1)CC(C(C)(C)C)CC3 (configuration not stated) | 1% | -3 | 7% | 0% | -1 | 7%
CN(CC(=O)N1CCN(Cc2ccccc2)CC1)S(=O)(=O)c1cccc2nsnc12 | 6% | 7 | 3% | 0% | -6 | 0%
CCCCC(=O)Nc1cccc(-c2cn3ccsc3n2)c1 | 3% | 47* | 0% | -7% | 34* | 3%
Cn1nnc2cc(C(=O)N3CCC(c4ccccc4)C3)ccc21 (configuration not stated) | 2% | 27* | 0% | 3% | 10* | -8%
O=C(NCC1CCCO1)C(=O)N/N=C\c1ccc2c(c1)OCO2 (configuration not stated) | -2% | -15 | . | 6% | 10 | -5%
C/C(Cl)=C/Cc1c(C)[nH]c2c(ccc3ccccc32)c1=O | 3% | -3 | 5% | 1% | 2 | -9%
Cc1ccc(C(=O)N=c2sccn2C)cc1C | -6% | -16 | . | -6% | -2 | ?
Cc1nc2ccccn2c1C(=O)Nc1ccc(Cl)cc1 | 3% | 52 | -3% | -2% | 24* | 11%
Cc1ccc(Nc2ncnc(-n3cccc3)n2)cc1Cl | -6% | 80* | -1% | -1% | 32* | -3%
N#C/C(=C\c1ccc[nH]1)C(=O)N1CCCCC1 | 1% | 13 | -4% | -2% | 9 | -6%
COc1cc(/C=N/Nc2nc3ccccc3[nH]2)ccc1O | -9% | 33* | 1% | -20% | 37* | 4%
Cn1c(CSc2nc3ccccc3s2)nc2ccccc21 | -29% | 77* | -17% | . | 39* | -2%[3.69 µM]
C=CCN1C(=O)/C(=C/c2ccc(OC)cc2)S/C1=N/c1nccs1 | 0% | -5 | 3% | -1% | -3 | 3%
N/C(=N\OC(=O)COc1ccccc1)c1cccnc1 | -3% | -18 | . | 6% | 2 | -10%
COc1cc(C(=O)OCC(=O)N2CCC(Cc3ccccc3)CC2)cc(OC)c1OC | . | . | . | -1% | . | 2%
N#Cc1c(-c2ccccc2)ccnc1N1CCOCC1 | -1% | 30 | 3% | -5% | 12 | 12%
SMILES | LmPK inhibitor | Shiga toxin inh | FBPA Giardia inh | TbPYK inhibitor | Cycloheximide cs | RE007 growth inh
Cc1cc(C(=O)Nc2ccc(Nc3ccccc3)cc2)ccc1[N+](=O)[O-] | 5% | . | -16% | ? | 20* | -6%
CCCC(O)c1nc2ccccc2n1CCCOc1ccc(Cl)cc1 (configuration not stated) | . | . | . | 1% | . | .
CC(C)CN1CCN(Cc2cccc3nccnc23)CC1CCO (configuration not stated) | 1% | -7 | -2% | -3% | -1 | -11%
CCCN(CC1CCCO1)C(=O)CCc1nnc(-c2cc(C)on2)o1 (configuration not stated) | -4% | 51* | 2% | -1% | 16* | -15%
COc1ccc(/C(O)=C2/C(=O)C(=O)N(CCN3CCNCC3)C2c2cccc([N+](=O)[O-])c2)cc1 (configuration not stated) | -2% | -17 | 8% | 3% | -2 | -1%
O=C(Nc1cc(Sc2ccccn2)cc([N+](=O)[O-])c1)c1ccc(Cl)cc1 | 0% | 57 | -15% | -3% | 21* | 10%
O=C(C[n+]1cccc(O)c1)NCc1ccc(Cl)cc1 | -2% | -4 | 5% | -8% | -5 | -3%
O=C(CN1C(=O)NC2(CCCC2)C1=O)NCc1ccc(Cl)cc1 | . | . | . | 0% | . | 9%
CCOC(=O)c1ccc(N/C=C/C(=O)C(C)(C)C)cc1 | 3% | 90* | -5% | -15% | 50* | -10%
COc1cccc2sc(N3CCN(C(=O)CCS(=O)(=O)c4ccc(F)cc4)CC3)nc12 | . | . | . | -2% | . | .
CCc1ccc(C(=O)NNC(=O)C2CC(=O)N(c3ccc4c(c3)OCCO4)C2)cc1 (configuration not stated) | . | . | . | -2% | . | -2%
CCc1ccc(C(=O)Nc2cc3c(cc2Cl)OCCCO3)cc1 | 1% | 84* | 1% | -10% | 60* | -8%
CCOC1=C2[C@@H](CN(S(=O)(=O)c3ccc(C)cc3)[C@H]2c2cccc3ccccc23)[C@H]2C(=O)N(C3CCCCC3)C(=O)[C@H]2C1 | . | . | . | 1% | . | 6%
Cc1ccc(CC2CC(=O)N(CCc3ccccc3)C2=O)cc1 (configuration not stated) | 2% | 59 | -8% | 3% | 19* | 19%
Cc1cccc(/C(N)=N/OC(=O)c2ccc3c(c2)OCO3)c1 | 4.5µM* | 43* | -7% | ? | 42* | 35µM*
CNC(=O)c1cc2cccc(OC)c2oc1=O | 1% | -5 | 0% | 1% | 0 | 1%
CC1CCCN(C(=O)COc2ccc3c(c2)OCO3)C1 (configuration not stated) | -11% | 64* | . | -8% | 48* | -4%
